Test results taken from PubChem BioAssay (EPA / NIEHS).
Inconclusive results are not listed. Active and inactive are the calls of the source. The calls were made as follows: active = hit-call score of the fitted dose curve at least 0.9, where 1 is the maximum; inconclusive = response in the unintended direction; inactive = score below 0.9.

Experiments:
[1] = target: human Caspase 4 (CASP4), CASP4 (gene 837) (UniProt P49662); assay: NVS_ENZ_hCASP4: NovaScreen (NVS) Enzymatic Assay for human Caspase 4 (CASP4) (AID 2283143)
Method in brief: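 The cell-free assay used E. coli-expressed enzyme with a fluorogenic substrate, read 2 h after dosing. Signal loss was scored versus DMSO. Screening was in duplicate at 25 uM, then singleton concentration-response up to 50 uM.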

[2] = target: human Esterase Plasma (ES), BCHE (gene 590) (UniProt P06276); assay: NVS_ENZ_hES: NovaScreen (NVS) Enzymatic Assay for human Esterase Plasma (ES) (AID 2283157)
Sequence of human Esterase Plasma (ES), BCHE (gene 590) (P06276 whole entry, looked up): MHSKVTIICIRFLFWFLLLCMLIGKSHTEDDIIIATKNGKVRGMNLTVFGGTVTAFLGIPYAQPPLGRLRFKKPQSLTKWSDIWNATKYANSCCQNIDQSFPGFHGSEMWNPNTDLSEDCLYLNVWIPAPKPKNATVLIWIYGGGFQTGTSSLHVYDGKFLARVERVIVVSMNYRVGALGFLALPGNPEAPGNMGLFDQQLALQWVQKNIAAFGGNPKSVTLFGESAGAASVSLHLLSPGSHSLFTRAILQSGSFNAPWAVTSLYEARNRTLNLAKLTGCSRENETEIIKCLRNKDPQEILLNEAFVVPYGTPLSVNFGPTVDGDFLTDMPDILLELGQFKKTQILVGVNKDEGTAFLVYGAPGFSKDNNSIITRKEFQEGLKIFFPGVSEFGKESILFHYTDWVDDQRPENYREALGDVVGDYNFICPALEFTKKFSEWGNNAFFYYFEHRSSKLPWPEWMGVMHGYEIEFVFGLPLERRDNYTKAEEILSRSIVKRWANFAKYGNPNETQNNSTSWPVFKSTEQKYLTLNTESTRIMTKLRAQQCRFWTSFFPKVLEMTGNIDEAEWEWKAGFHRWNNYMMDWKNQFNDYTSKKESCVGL
Method in brief: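 Cell-free enzyme assay using esterase extracted from human plasma; colorimetric absorbance read 0.25 hour after dosing. Single-concentration duplicate screen at 25 uM, then concentration-response up to 50 uM; loss of signal scored against DMSO baseline.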

[3] = target: human Janus Kinase 2 (Jak2), JAK2 (gene 3717) (UniProt O60674); assay: NVS_ENZ_hJak2: NovaScreen (NVS) Enzymatic Assay for human Janus Kinase 2 (Jak2) (AID 2283169)
Sequence of human Janus Kinase 2 (Jak2), JAK2 (gene 3717) (O60674 whole entry, looked up): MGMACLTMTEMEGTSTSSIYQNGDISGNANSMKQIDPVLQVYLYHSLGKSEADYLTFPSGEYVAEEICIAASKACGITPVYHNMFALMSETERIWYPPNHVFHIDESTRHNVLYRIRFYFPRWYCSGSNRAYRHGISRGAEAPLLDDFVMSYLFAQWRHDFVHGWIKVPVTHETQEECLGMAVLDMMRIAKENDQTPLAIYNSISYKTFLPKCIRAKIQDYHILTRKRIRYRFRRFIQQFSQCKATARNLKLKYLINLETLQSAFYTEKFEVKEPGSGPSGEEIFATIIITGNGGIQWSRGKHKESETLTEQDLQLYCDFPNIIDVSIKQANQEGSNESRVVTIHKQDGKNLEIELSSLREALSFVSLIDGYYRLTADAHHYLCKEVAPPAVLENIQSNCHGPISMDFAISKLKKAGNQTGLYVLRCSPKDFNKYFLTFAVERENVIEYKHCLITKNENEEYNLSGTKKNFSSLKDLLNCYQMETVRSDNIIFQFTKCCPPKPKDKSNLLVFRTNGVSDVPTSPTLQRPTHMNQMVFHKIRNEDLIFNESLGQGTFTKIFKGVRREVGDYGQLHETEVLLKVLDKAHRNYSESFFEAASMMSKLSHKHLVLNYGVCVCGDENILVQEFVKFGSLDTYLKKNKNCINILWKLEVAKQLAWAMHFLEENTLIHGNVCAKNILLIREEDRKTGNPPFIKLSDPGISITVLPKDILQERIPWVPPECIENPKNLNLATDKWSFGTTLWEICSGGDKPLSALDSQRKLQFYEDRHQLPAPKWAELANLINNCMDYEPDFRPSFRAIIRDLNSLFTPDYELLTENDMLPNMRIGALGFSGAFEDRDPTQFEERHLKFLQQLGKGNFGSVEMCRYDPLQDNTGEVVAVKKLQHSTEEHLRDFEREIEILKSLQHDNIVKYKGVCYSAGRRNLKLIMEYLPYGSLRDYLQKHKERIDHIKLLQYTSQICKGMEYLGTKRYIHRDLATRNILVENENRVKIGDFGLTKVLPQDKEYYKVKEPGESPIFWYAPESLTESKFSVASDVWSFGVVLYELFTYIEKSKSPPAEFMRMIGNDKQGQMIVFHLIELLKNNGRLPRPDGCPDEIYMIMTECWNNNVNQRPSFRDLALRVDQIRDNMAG
Method in brief: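 Cell-free recombinant human JAK2 enzyme activity assay, fluorescence/electrophoretic mobility shift read 1 h after dosing. Screened in duplicate at 25 uM, then concentration-response up to 50 uM; activity as signal loss relative to DMSO.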

[4] = target: human LYN Proto-Oncogene, Src family Tyrosine Kinase (LynA), LYN (gene 4067) (UniProt P07948); assay: NVS_ENZ_hLynA: NovaScreen (NVS) Enzymatic Assay for human LYN Proto-Oncogene, Src family Tyrosine Kinase (LynA) (AID 2283173)
Method in brief: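 Recombinant kinase with fluorescent substrate; product separated from substrate by electrophoretic mobility shift and read 1 h after dosing. Duplicate screen at 25 uM, then concentration-response up to 50 uM; activity scored as signal loss against DMSO.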

[5] = target: human Beta-secretase (BACE), BACE1 (gene 23621) (UniProt P56817); assay: NVS_ENZ_hBACE: NovaScreen (NVS) Enzymatic Assay for human Beta-secretase (BACE) (AID 2283140);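 also: hits are inhibitors that reduce fluorescent substrate signal versus DMSO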
Sequence of human Beta-secretase (BACE), BACE1 (gene 23621) (P56817 whole entry, looked up): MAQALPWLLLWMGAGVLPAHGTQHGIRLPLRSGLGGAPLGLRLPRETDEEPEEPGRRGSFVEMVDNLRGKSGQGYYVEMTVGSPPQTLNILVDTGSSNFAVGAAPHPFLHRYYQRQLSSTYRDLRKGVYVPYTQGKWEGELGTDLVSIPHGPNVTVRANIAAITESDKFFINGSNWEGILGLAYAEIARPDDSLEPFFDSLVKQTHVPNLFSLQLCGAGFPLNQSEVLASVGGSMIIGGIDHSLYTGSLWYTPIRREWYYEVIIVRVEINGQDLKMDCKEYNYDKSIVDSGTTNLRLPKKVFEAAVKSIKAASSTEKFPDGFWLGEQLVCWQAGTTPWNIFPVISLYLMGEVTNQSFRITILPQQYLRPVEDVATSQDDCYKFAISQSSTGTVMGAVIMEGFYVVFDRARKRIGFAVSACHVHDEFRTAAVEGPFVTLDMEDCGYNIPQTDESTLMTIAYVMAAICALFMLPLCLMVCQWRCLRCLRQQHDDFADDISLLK
Method in brief: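 Cell-free assay of recombinant Sf9-expressed human BACE with fluorescent substrate, read by fluorescence intensity after 1 h. Primary screen in duplicate at 25 uM; actives then run in concentration series; loss of signal relative to DMSO.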

[6] = target: Histone deacetylase 3 (Homo sapiens) (UniProt O15379); assay: NVS_ENZ_hHDAC3: NovaScreen (NVS) Enzymatic Assay for human Histone Deacetylase 3 (HDAC3) (AID 2283163)
Method in brief: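 Recombinant human HDAC3 with fluorescent substrate, 1 h after dosing; product separated from substrate by electrophoretic mobility shift and read by fluorescence. Primary screen at 25 uM in duplicate; actives (e.g. ≥30% inhibition) retested in concentration-response up to 50 uM.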

CDK2 (gene 1017) = CDK2 (gene 1017) (UniProt P24941); assay: NVS_ENZ_hCDK2: NovaScreen (NVS) Enzymatic Assay for human Cyclin-Cependent Kinase 2 (CDK2) (AID 2283144)
Method in brief: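 Cell-free recombinant human CDK2 with fluorescent substrate, product separated by electrophoretic mobility shift; 1 hr read. Primary screen at 25 uM in duplicate, actives retested in concentration-response up to 50 uM; loss of signal versus DMSO.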

[7] = target: human Colony Stimulating Factor 1 Receptor (CSF1R), CSF1R (gene 1436) (UniProt P07333); assay: NVS_ENZ_hCSF1R: NovaScreen (NVS) Enzymatic Assay for human Colony Stimulating Factor 1 Receptor (CSF1R) (AID 2283150)
Sequence of human Colony Stimulating Factor 1 Receptor (CSF1R), CSF1R (gene 1436) (P07333 whole entry, looked up): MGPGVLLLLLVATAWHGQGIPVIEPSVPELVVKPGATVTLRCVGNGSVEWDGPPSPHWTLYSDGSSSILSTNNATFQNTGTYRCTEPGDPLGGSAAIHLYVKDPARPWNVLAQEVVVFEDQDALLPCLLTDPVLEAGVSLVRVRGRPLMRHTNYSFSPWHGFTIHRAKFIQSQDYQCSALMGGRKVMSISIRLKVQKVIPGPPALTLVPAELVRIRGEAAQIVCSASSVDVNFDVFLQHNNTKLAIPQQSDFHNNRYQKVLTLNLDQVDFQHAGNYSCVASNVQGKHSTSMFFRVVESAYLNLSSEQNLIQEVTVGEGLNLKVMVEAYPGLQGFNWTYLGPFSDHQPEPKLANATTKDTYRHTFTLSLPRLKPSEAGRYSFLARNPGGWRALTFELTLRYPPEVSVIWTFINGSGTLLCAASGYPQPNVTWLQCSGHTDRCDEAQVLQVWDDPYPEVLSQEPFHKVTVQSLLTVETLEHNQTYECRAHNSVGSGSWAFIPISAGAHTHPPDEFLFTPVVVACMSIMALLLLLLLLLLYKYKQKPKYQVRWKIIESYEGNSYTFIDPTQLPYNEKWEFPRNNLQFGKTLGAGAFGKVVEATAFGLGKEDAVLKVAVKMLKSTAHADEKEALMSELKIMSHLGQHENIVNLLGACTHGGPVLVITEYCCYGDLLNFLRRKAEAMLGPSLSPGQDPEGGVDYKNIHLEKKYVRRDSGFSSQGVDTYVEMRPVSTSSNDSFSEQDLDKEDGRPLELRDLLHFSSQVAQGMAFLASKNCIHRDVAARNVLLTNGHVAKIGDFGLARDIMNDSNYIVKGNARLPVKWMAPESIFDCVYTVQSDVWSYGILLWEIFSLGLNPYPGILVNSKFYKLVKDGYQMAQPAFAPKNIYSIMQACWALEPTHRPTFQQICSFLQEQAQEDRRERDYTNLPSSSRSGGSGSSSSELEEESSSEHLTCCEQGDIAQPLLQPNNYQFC
Method in brief: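 Cell-free recombinant human CSF1R kinase with fluorescent substrate, product separated by electrophoretic mobility shift; read 1 h after dosing. Primary screen at 25 uM in duplicate, actives then in concentration-response up to 50 uM, relative to DMSO.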

[8] = target: human Insulin Receptor (InsR), INSR (gene 3643) (UniProt P06213); assay: NVS_ENZ_hInsR: NovaScreen (NVS) Enzymatic Assay for human Insulin Receptor (InsR) (AID 2283168)
Method in brief: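 Fluorescent substrate phosphorylation by recombinant kinase, product resolved by electrophoretic mobility shift, read 1 h after dosing. Screened in duplicate at 25 uM; hits (e.g., 30% inhibition) run in concentration-response to 50 uM; DMSO as baseline.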

[9] = target: human c-Jun N-terminal Kinases (JNK2), MAPK9 (gene 5601) (UniProt P45984); assay: NVS_ENZ_hJNK2: NovaScreen (NVS) Enzymatic Assay for human c-Jun N-terminal Kinases (JNK2) (AID 2283171)
Sequence of human c-Jun N-terminal Kinases (JNK2), MAPK9 (gene 5601) (P45984 whole entry, looked up): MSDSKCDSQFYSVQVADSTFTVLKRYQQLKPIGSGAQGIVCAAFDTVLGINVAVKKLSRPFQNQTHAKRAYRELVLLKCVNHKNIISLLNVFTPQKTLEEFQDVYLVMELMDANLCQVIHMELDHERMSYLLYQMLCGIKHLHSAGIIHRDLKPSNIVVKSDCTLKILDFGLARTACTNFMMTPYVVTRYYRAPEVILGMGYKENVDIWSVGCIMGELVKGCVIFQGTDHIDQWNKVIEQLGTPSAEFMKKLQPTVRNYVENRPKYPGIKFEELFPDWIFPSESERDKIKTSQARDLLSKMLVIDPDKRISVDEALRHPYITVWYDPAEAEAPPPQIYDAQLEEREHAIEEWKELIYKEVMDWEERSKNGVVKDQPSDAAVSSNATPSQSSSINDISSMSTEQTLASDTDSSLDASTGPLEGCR
Method in brief: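 Cell-free recombinant human JNK2 activity assay; fluorescent substrate and product separated by electrophoretic mobility shift, read 1 h after dosing. Primary duplicate screen at 25 uM; actives run in concentration-response up to 50 uM, relative to DMSO.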

[10] = target: human Dual Specificity Protein Phosphatase 3 (DUSP3), DUSP3 (gene 1845) (UniProt P51452); assay: NVS_ENZ_hDUSP3: NovaScreen (NVS) Enzymatic Assay for human Dual Specificity Protein Phosphatase 3 (DUSP3) (AID 2283152);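 also: phosphatase activity of recombinant human DUSP3 on a fluorogenic substrate without cells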
Sequence of human Dual Specificity Protein Phosphatase 3 (DUSP3), DUSP3 (gene 1845) (P51452 whole entry, looked up): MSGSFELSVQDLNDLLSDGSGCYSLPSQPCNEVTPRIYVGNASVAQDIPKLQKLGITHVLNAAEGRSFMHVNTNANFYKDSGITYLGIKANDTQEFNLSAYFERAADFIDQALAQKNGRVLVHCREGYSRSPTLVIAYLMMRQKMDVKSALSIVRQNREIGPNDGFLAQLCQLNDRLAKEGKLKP
Method in brief: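 Cell-free assay with recombinant human DUSP3 and fluorogenic substrate, read by fluorescence intensity. Primary screen ran duplicate at 25 uM; actives followed up in concentration series; loss of signal versus DMSO scored.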

[11] = target: human Elastase, ELANE (gene 1991) (UniProt P08246); assay: NVS_ENZ_hElastase: NovaScreen (NVS) Enzymatic Assay for human Elastase (AID 2283153)
Sequence of human Elastase, ELANE (gene 1991) (P08246 whole entry, looked up): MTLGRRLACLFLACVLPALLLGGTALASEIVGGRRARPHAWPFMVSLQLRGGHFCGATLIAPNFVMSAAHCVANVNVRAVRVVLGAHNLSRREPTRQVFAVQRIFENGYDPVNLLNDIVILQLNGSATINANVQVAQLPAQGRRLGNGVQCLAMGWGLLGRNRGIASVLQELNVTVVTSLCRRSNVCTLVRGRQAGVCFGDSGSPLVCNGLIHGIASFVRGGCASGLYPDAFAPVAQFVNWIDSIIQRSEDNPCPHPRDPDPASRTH
Method in brief: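 Cell-free elastase from human neutrophils, 1.5 h after dosing, activity read by absorbance. Primary screen in duplicate at 25 uM; hits (e.g., 30% inhibition) rerun in singleton concentration-response up to 50 uM, fitted versus DMSO.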

[12] = target: Glycogen synthase kinase-3 beta (Homo sapiens) (UniProt P49841); assay: NVS_ENZ_hGSK3b: NovaScreen (NVS) Enzymatic Assay for human Glycogen Synthase Kinase-3 beta (GSK3b) (AID 2283165)
Sequence of Glycogen synthase kinase-3 beta (Homo sapiens) (P49841 whole entry, looked up): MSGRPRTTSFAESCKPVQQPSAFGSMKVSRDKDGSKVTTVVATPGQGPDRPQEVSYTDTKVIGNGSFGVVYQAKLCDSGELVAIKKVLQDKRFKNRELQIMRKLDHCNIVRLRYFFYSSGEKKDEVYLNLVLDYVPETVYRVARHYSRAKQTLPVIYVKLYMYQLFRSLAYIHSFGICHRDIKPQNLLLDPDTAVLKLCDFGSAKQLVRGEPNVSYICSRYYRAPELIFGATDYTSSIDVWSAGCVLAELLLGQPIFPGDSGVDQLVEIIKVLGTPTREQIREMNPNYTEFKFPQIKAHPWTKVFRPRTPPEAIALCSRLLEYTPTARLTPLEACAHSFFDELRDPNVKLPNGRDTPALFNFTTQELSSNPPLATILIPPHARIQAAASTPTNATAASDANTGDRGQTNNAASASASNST
Method in brief: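 Recombinant enzyme with specific fluorescent substrate, 1 h, product separated by electrophoretic mobility shift. Primary duplicate screen at 25 uM; actives (e.g. 30% inhibition) followed in singleton concentration-response to 50 uM. Signal loss fitted versus DMSO.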

[13] = target: human AKT serine/threonine Kinase 2 (AKT2), AKT2 (gene 208) (UniProt P31751); assay: NVS_ENZ_hAKT2: NovaScreen (NVS) Enzymatic Assay for human AKT serine/threonine Kinase 2 (AKT2) (AID 2283141)
Method in brief: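 Cell-free fluorescence/electrophoretic mobility shift readout of recombinant human AKT2 activity, 1 h after chemical dosing. Duplicate primary screen at 25 uM, then singleton concentration-response up to 50 uM; loss of signal versus DMSO baseline.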

[14] = target: human AKT serine/threonine Kinase 1 (AKT1), AKT1 (gene 207) (UniProt P31749); assay: NVS_ENZ_hAKT1: NovaScreen (NVS) Enzymatic Assay for human AKT serine/threonine Kinase 1 (AKT1) (AID 2283138)
Sequence of human AKT serine/threonine Kinase 1 (AKT1), AKT1 (gene 207) (P31749 whole entry, looked up): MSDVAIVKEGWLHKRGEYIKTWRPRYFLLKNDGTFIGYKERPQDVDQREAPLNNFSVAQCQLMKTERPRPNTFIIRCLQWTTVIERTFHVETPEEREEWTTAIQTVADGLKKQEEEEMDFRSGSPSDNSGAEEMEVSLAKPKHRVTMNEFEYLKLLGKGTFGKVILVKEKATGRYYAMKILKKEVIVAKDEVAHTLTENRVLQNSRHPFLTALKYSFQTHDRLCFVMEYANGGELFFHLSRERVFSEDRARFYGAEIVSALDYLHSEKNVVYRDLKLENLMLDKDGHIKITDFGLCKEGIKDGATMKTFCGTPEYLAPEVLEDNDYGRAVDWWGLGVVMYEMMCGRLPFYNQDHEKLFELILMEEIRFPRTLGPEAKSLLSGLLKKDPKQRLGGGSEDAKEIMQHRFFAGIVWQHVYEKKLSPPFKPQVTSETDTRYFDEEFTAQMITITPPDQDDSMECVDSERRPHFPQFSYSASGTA
Method in brief: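 Recombinant human AKT1 with a specific substrate, product separated by electrophoretic mobility shift, read after 1 h. Compounds at 25 uM in duplicate, then concentration-response up to 50 uM for hits; inhibition relative to DMSO.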

[15] = target: human Caspase 5 (CASP5), CASP5 (gene 838) (UniProt P51878); assay: NVS_ENZ_hCASP5: NovaScreen (NVS) Enzymatic Assay for human Caspase 5 (CASP5) (AID 2283137)
Method in brief: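 Recombinant human caspase 5 expressed in E. coli, fluorogenic substrate, fluorescence read 2 h after dosing. Single-point 25 uM duplicate screen, then concentration-response to maximum 50 uM for actives; DMSO baseline.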

CCN(CC)C(=O)c1cc(S(=O)(=O)Cc2ccccc2)c(N2CCC(c3ccccc3)CC2)cc1N(CC)CCN(C)C
outcome [1]: inactive
AC50 [2]: 0.0737 µM (active)
outcome [3]: inactive
outcome [4]: inactive

CC(=O)N1CCN(c2ccc(OC[C@H]3CO[C@](Cn4ccnc4)(c4ccc(Cl)cc4Cl)O3)cc2)CC1
outcome [5]: inactive
outcome [6]: inactive

COc1cc(C(=O)NC2CCN(C)CC2)ccc1Nc1ncc2c(n1)N(C1CCCC1)CC(F)(F)C(=O)N2C
outcome [5]: inactive
outcome (CDK2 (gene 1017)): inactive
AC50 [7]: 11.2 µM (active)
outcome [2]: inactive
AC50 [8]: 0.00746 µM (active)
outcome [9]: inactive

COc1ccc2cc(S(=O)(=O)N[C@H](CC(=O)N[C@H](Cc3ccc(CN4[C@H](C)CCC[C@@H]4C)cc3)C(=O)N(C)C(C)C)c3ccc4c(c3)OCO4)ccc2c1
outcome [5]: inactive
AC50 [10]: 3.86 µM (active)
AC50 [11]: 9.38 µM (active)
AC50 [2]: 7.52 µM (active)
outcome [12]: inactive

CCOC(=O)O[C@H](C)OC(=O)c1ccc2c(c1)cc(C(=O)NC1CCN(C(C)C)CC1)n2Cc1cc(-c2ccc(Cl)s2)on1
AC50 [5]: 0.447 µM (active)
AC50 [13]: 23.6 µM (active)
AC50 [2]: 9.43 µM (active)

O=C(O)c1ccccc1-n1cc(C(=O)O)c(=O)c2cc(Nc3c(F)cc(F)cc3Cl)c(Cl)cc21
AC50 [5]: 5.43 µM (active)
AC50 [11]: 18.4 µM (active)
outcome [12]: inactive

NC(=O)c1nc(-c2cccc(-c3cc(F)ccc3OCC(F)(F)C(F)(F)F)c2)n[nH]1
outcome [5]: inactive

CC(C)(O)c1ccc(CNC(=O)c2cccnc2Oc2ccc3nonc3c2)cc1
outcome [14]: inactive

CN(C[C@@H](CC[N+]12CCC(C3CCCCC3)(CC1)CC2)c1ccc(Cl)c(Cl)c1)C(=O)c1cc(C(F)(F)F)cc(C(F)(F)F)c1
AC50 [5]: 29.9 µM (active)

O=CCCCC=O
AC50 [14]: 25 µM (active)
outcome [2]: inactive

CN(C)C(=O)C1(N2CCCCC2)CCN(CC[C@@]2(c3ccc(Cl)c(Cl)c3)CN(C(=O)c3ccccc3)CCO2)CC1
outcome [5]: inactive
AC50 [11]: 19 µM (active)
AC50 [2]: 17.5 µM (active)

O=C(O)Cc1cc(I)c(Oc2ccc(O)c(I)c2)c(I)c1
outcome [5]: inactive
outcome [7]: inactive
outcome [3]: inactive

CN1C(=O)N(c2ccccc2Br)Cc2cnc(Nc3ccc4c(c3)OCC(CO)O4)nc21 (stereo not given)
AC50 [15]: 12.5 µM (active)
AC50 (CDK2 (gene 1017)): 11.7 µM (active)
AC50 [10]: 8 µM (active)
AC50 [11]: 17 µM (active)
AC50 [12]: 7.73 µM (active)

CC(C)(C)c1csc(-c2cc3cc(OCc4ccccc4CC(=O)O)ccc3o2)n1
AC50 [5]: 17.1 µM (active)
outcome [7]: inactive
AC50 [11]: 12.5 µM (active)
AC50 [3]: 0.00515 µM (active)

Oc1ccc2ccccc2c1
outcome (CDK2 (gene 1017)): inactive
outcome [2]: inactive
